# Screens from PubChem.
# Most compounds without a hit are left out; they make up all but 1.3% or so of the library.
# Gli-Sufu antag = Gli-Sufu pathway antagonism; Sufu-KO-LIGHT fibroblasts, Gli luciferase reporter luminescence; inhibition, % at 5 µM; 340,000 tested, 0.74% active; AID 588413;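 active = inhibition above about 55%, limit read from the data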;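 note: 0% = DMSO-treated cells and 100% = wells with medium but no cells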
# LRH-1 inv ag = suppresses constitutive activity of human LRH-1; 360,000 tested, 0.13% active; HEK293T StAR-luciferase reporter, LRH-1 transfected, 24 h; inhibition, % at 3.6 µM;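 active = inhibition above the mean inhibition of all tested compounds plus 3 SD, cut at about 73% in these data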;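 note: 0% = DMSO wells and 100% = reporter-only cells lacking LRH-1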
# COUP-TFII inh = NR2F2 (human) inhibition, primary screen; P24468; HEK293T NGFI-A luciferase reporter, luminescence; inhibition, % at 8.6 µM; 370,000 tested, 0.7% active;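 active = inhibition above a per-plate cutoff, mean inhibition of test wells between control levels plus 3 SD, cut at about 38% in these data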;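 note: cells cotransfected with COUP-TFII expression vector driving the NGFI-A reporter; 0% = median of COUP-TF2 test wells and 100% = reporter-only cells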
# SRC2 inh = human SRC2 (NCOA2) inhibition. Q15596. HEK293 GAL4-SRC2 luciferase reporter, luminescence. inhibition, % at 9 µM. 370,000 tested, 0.17% active. AID 651957;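 active = inhibition above the mean inhibition of all tested compounds plus 3 SD, set per campaign, cut at about 52% in these data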;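 note: 0% = DMSO treated cells and 100% = cells given Gossypol at 36 µM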
# NCOA3 inh = human NCOA3 inhibition; Q9Y6Q9; HEK293 GAL4-SRC3 luciferase reporter, luminescence; AID 588352; 360,000 tested, 0.17% active; inhibition, % at 3.6 µM;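 active = inhibition above a per-campaign cutoff, the mean of all compounds plus 3 SD, cut at about 60% in these data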;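 note: 0% = DMSO-treated cells and 100% = gossypol-treated cells at 36 µM; higher means less SRC3-driven luciferase light from the GAL4 reporter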
# SRC1 inh = inhibits human SRC1 coactivator. Q15788. HEK293 GAL4-SRC1 luciferase reporter, luminescence. inhibition, % at 3.6 µM. 360,000 tested, 0.12% active. AID 588354;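 active = inhibition above the campaign mean plus 3 SD, with each screening campaign given its own cutoff, cut at about 60% in these data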;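 note: 0% = DMSO treated cells and 100% = gossypol at 36 µM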
# Gal4-VP16 ctr = counter-screen for COUP-TFII antagonists: inhibitors of VP16. shares compounds with COUP-TFII inh. HEK293 Gal4-VP16 luciferase reporter, luminescence. inhibition, % at 8.5 µM. 2,500 tested, 25% active. AID 687007; in the data active = inhibition above about 13%
# NR2F2 inh conf = confirmation of human COUP-TFII (NR2F2) inhibitors. HEK293 NGFI-A luciferase reporter, luminescence. 2,500 tested, 45% active. shares compounds with COUP-TFII inh. inhibition, % at 8.5 µM;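 active = mean inhibition over three repeats above a set limit taken from the earlier primary screen, cut at about 38% in these data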;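 note: 100% = cells given the luciferase reporter alone without the COUP-TF2 vector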
# * = called active by the depositor; . = no result shown.
SMILES,Gli-Sufu antag,LRH-1 inv ag,COUP-TFII inh,SRC2 inh,NCOA3 inh,SRC1 inh,Gal4-VP16 ctr,NR2F2 inh conf
NC(=O)[C@@H]1CC2(CC(c3cccc(NC(=O)COc4ccc(Cl)cc4)c3)=NO2)CN1C(=O)COc1ccc(Cl)cc1 (stereo partly drawn),3,0,45*,24,2,10,-9,19
CC(C)[C@H](NC(=O)c1ccc(Cl)cc1Cl)C(=O)N1CCC[C@H]1C(=O)NCc1ccccc1,.,.,7,-2,.,.,.,.
C[C@H]1[C@H](c2ccccc2)Oc2cccc(NCCc3ccccc3)c2S(=O)(=O)N1Cc1ccc(F)cc1,.,.,2,-5,.,.,.,.
CSc1ccccc1NC(=O)COc1ccc(Cl)cc1Cl,40,-18,3,-26,-24,-27,.,.
c1ccc(CCc2nn3c(-c4ccncc4)nnc3s2)cc1,-8,7,51*,45,61,68*,1,19
CCOC(=O)C(CNc1ccc(OCc2ccccc2)cc1)NC(=O)c1ccccc1 (stereo not drawn),.,.,-17,-47,.,.,.,.
CS(=O)(=O)NCCNc1ccc(C(F)(F)F)cc1[N+](=O)[O-],-7,-17,17,14,7,10,.,.
C(=N\Nc1nc2ccccc2s1)/c1ccccn1,75*,.,63*,69*,.,.,70*,80*
CCN(CC)CCCNC(=O)CSc1nnc(-c2ccncc2)n1-c1ccc(OC)cc1,.,.,-7,26,.,.,.,.
Cc1ccccc1CCNC(=O)c1ccc(Cl)c(S(=O)(=O)N2CC(C)OC(C)C2)c1 (stereo not drawn),14,10,67*,29,24,18,1,34
Cc1cc(C)n(-c2ccc(C(=O)Nc3cccc(S(=O)(=O)N(C)C)c3)cc2)n1,32,16,43*,14,34,13,14*,39*
Cn1c(=O)oc2cc(S(=O)(=O)NCc3ccncc3)ccc21,36,26,44*,24,-1,14,-8,-4
CC(C(=O)c1ccc(-c2ccccc2)cc1)[n+]1ccccc1 (stereo not drawn),46,18,16,-7,45,17,.,.
CCOc1ccccc1N1CCN(Cc2cccc(OC)c2O)CC1,1,21,6,-1,9,8,.,.
CCOC(=O)c1c(CN2CCN(CCO)CC2)n(-c2ccccc2)c2cc(Br)c(O)cc12,18,2,43*,16,-3,-25,2,-4
O=C(CCn1nnc2ccccc21)N1CCN(Cc2ccc3c(c2)OCO3)CC1,.,.,-3,-18,.,.,.,.
CCOc1ccc(-c2cc(CCCC(=O)N3CCN(c4ccc(OC)cc4)CC3)no2)cc1,7,20,28,37,10,-15,.,.
CCOC(=O)C1=CCN(S(=O)(=O)c2cccc(Cl)c2)C1c1ccc(Cl)cc1 (stereo not drawn),.,.,4,11,.,.,.,.
CCOC(=O)C1=CCN(S(=O)(=O)c2ccc(Br)cc2)C1c1ccc(Br)cc1 (stereo not drawn),.,.,4,-4,.,.,.,.
CCc1ccc(OCC(=O)Nc2ccncc2)cc1,0,18,6,21,12,4,.,.
COCCn1c(C)cc(C(=O)CSc2nc3ccccc3s2)c1C,0,2,50*,9,29,25,-57,31
Cn1nc(C(C)(C)C)cc1C(=O)NCC1CCN(C(=O)C(=O)c2cc3ccccc3o2)CC1,.,.,41*,-9,.,.,-3,11
CN(C)c1nc2c(N)ncnc2n1C1OC(CO)C(O)C1O (stereo not drawn),-6,-19,4,7,-11,11,.,.
OC(CNc1ncnc2sccc12)c1ccccc1 (stereo not drawn),28,-57,40*,-17,-52,-55,-150,-35
CCCCOc1ccc(Br)cc1CSC(=N)N,65*,41,76*,41,-1,-5,4,44*
SMILES,Gli-Sufu antag,LRH-1 inv ag,COUP-TFII inh,SRC2 inh,NCOA3 inh,SRC1 inh,Gal4-VP16 ctr,NR2F2 inh conf
O=C(CCCOc1ccc(Cl)cc1Cl)Nc1ccccc1C(=O)O,-36,-142,-6,-4,-49,-38,.,.
CN(C)S(=O)(=O)N1CCC(Oc2ccc(C(=O)NC3CCCCC3)cc2)CC1,4,15,-10,-10,5,1,.,.
C#CCN(Cc1cccc(F)c1)C(=O)c1nnc2c3ccccc3n(S(=O)(=O)c3ccc(C)cc3)c2n1,.,.,5,14,.,.,.,.
CN(C(=O)C(C)(C)C)c1ccc(OCC(=O)N2CCc3ccccc3C2)cc1,21,35,48*,19,11,9,11,48*
O=C(Cn1nnc(-c2ccncc2)n1)Nc1ccc(Oc2ccccc2)cc1,.,.,2,-1,.,.,.,.
COc1ccc(/C=C/c2nc3ccccc3c(=O)o2)cc1,71*,51,79*,77*,61,61,-24,1
COc1cccc(CNc2nc3cc(-c4ccsc4)sc3c(=O)n2C)c1OC,.,29,66*,24,-13,25,5,46*
COc1ccc(CN2CCN(C(=O)c3ccc(S(=O)(=O)N4CCCCCC4)cc3)CC2)cc1F,16,28,53*,-37,20,13,-5,32
COc1ccc(S(=O)(=O)Nc2ccc3c(c2)OCO3)cc1OC,-3,1,-6,-14,4,-12,.,.
CC(=O)[C@@]1(O)Cc2c(O)c3c(c(O)c2[C@H](O[C@H]2C[C@H](N)[C@H](O)[C@H](C)O2)C1)C(=O)c1ccccc1C3=O,.,34,58*,-51,-67,-138,10,38*
O=c1cccc2n1Cc1cc3ccccc3nc1-2,-62,-107,-58,-65,-73,-83,.,.
Cc1cc(S(=O)(=O)NCCc2ccccc2)ccc1-n1cnnn1,20,-5,-8,6,9,-7,.,.
CCc1nc2ccccc2c(C(=O)OCC(=O)Nc2cccc(S(=O)(=O)N3CCOCC3)c2)c1C,23,10,65*,4,39,7,11,30
COc1ccc(-c2nc(N3CCCCCC3)sc2C(=O)c2ccccc2)cc1,1,-4,58*,-35,6,-9,-11,-2
Cc1nnsc1NC(=O)OCc1ccc(C(C)(C)C)cc1,3,39,56*,26,19,6,-8,38*
CCOC(=O)[C@@]12CCCC=C1N(CCc1ccc(Cl)cc1)C(=O)[C@H]2CC(=O)N1CCOCC1,.,.,35,26,.,.,.,.
CC(C)S(=O)(=O)N[C@@H]1c2cc3c(cc2[C@H](c2ccccc2)[C@H]1C)OCO3,.,.,-2,8,.,.,.,.
OC(C1=CC(=Cc2ccncc2)c2ccccc21)c1ccncc1 (stereo not drawn),17,20,37*,-7,12,-14,-6,-14
